From PubChem BioAssay (Tox21)
“And” between values parts separate entries of the source, which are not always exact repeats. Identical values can stand only once. Results filed as inconclusive are left out. Where a call stands in place of a potency, no number is given. Some structures have more than one record in an assay (separate samples or runs), and their calls can disagree. The source made the active and inactive calls. Calls follow the shape of the dose curve; as a rule, active = well fitted curve in the direction sought with a large enough effect in the repeat runs; inconclusive = weak or mixed curves; inactive = no such curve, though single readings can be large; an effect the other way counts as inactive or inconclusive.

Tests used:
[1] = qHTS RealTime-Glo MT Cell Viability Assay in HEK293 cells - 16 hour (AID 1224872); settings: RealTime-Glo luminescence; series mostly up to 76.8 µM; also: nearly all actives have a fitted effect of over 50% in size; also: potency is read from the fitted curve at half-maximal effect
Outline: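 HEK293 cells were seeded at 600 cells/well together with NanoLuc luciferase and cell-permeant prosubstrate, preincubated 5 h at 37 C/5% CO2, then given compound in DMSO by pintool. Luminescence from viable-cell prosubstrate reduction was read repeatedly over 40 h.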

[2] = qHTS RealTime-Glo MT Cell Viability Assay in HEK293 cells - 40 hour (AID 1224874); settings: RealTime-Glo luminescence; max response: stronger effect = lower value; also: nearly all actives have a fitted effect of over 50% in size; also: potency is read from the fitted curve at half-maximal effect
Outline: (§1)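 Luminescence readout at each listed time point; HEK293, 600 cells/well, RealTime-Glo MT reagent added with cells; compounds pinned (23 nL in DMSO) after 5 h at 37 C; continuous culture at 37 C.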

[3] = A CellTox Green Cytotoxicity Assay to monitor cytotoxicity in HEK293 cells - 24 hour (AID 1224875); settings: CellTox Green fluorescence; series mostly up to 76.8 µM; also: nearly all actives have a fitted effect of over 45% in size; also: potency is read from the fitted curve at half-maximal effect
Outline: (§2)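 Read-out: fluorescence of a cell-impermeant cyanine dye staining DNA of dead cells, proportional to cytotoxicity. HEK293, 600 cells/well with reagent, compound (23 nL DMSO) added after 5 h; reads at 0, 8, 16, 24, 32, 40 h.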

[4] = A CellTox Green Cytotoxicity Assay to monitor cytotoxicity in HepG2 cells - 16 hour (AID 1224876); settings: CellTox Green fluorescence; series mostly up to 76.8 µM; also: nearly all actives have a fitted effect of over 45% in size; also: potency is read from the fitted curve at half-maximal effect
Outline: (§3)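 HepG2, 600 cells/well premixed w/ CellTox Green; 5 h settle, 37 C/5% CO2; pintool cpd add (DMSO); 37 C, 40 h; fluorescence read at 0, 8, 16, 24, 32, 40 h.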

[5] = A CellTox Green Cytotoxicity Assay to monitor cytotoxicity in HepG2 cells - 24 hour (AID 1224878); settings: CellTox Green fluorescence; series mostly up to 76.8 µM; also: nearly all actives have a fitted effect of over 45% in size; also: potency is read from the fitted curve at half-maximal effect
Outline: as §3

[6] = A CellTox Green Cytotoxicity Assay to monitor cytotoxicity in HepG2 cells - 40 hour (AID 1224879); settings: CellTox Green fluorescence; series mostly up to 76.8 µM; also: nearly all actives have a fitted effect of over 40% in size; also: potency is read from the fitted curve at half-maximal effect
Outline: as §3

[7] = qHTS RealTime-Glo MT Cell Viability Assay in HEK293 cells - 0 hour (AID 1224880); settings: RealTime-Glo luminescence; series mostly up to 76.8 µM; also: top concentration of the series differs between compounds; nearly all actives have a fitted effect of over 45% in size
Outline: as §1

[8] = A CellTox Green Cytotoxicity Assay to monitor cytotoxicity in HEK293 cells - 32 hour (AID 1224881); settings: CellTox Green fluorescence; series mostly up to 76.8 µM; also: nearly all actives have a fitted effect of over 40% in size; also: potency is read from the fitted curve at half-maximal effect
Outline: as §2

[9] = qHTS RealTime-Glo MT Cell Viability Assay in HepG2 cells - 32 hour (AID 1224877); settings: RealTime-Glo luminescence; series mostly up to 76.8 µM; also: nearly all actives have a fitted effect of over 55% in size; also: potency is read from the fitted curve at half-maximal effect
Outline: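 HepG2 cells were seeded at 600 cells/well together with NanoLuc luciferase and a cell-permeant prosubstrate, preincubated 5 h at 37 C/5% CO2, then pin-dosed with compounds in DMSO. Nonlytic luminescence from viable cells was read at each time point.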

[10] = qHTS RealTime-Glo MT Cell Viability Assay in HepG2 cells - 8 hour (AID 1224873); settings: RealTime-Glo luminescence; series mostly up to 76.8 µM; also: nearly all actives have a fitted effect of over 55% in size
Outline: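 HepG2 cells (600/well) mixed with RealTime-Glo MT reagent, settled 5 h at 37 C/5% CO2 before compound addition. Nonlytic NanoLuc luminescence from viable-cell prosubstrate reduction read repeatedly during 40 h treatment at 37 C.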

Row | Compound | Potency [1] | max response [2] | Potency [3] | Potency [4] | Potency [5] | Potency [6] | Potency [7] | Potency [8] | Potency [9] | Potency [2] | Potency [10]
1 | CCN1CCCC1CNC(=O)c1cc(S(=O)(=O)CC)c(N)cc1OC (stereo not given) | inactive | 2.04% (inactive) | inactive | inactive | inactive | inactive | inactive | inactive | – | – | –
2 | Cc1cc(C(C)(C)C)c(O)c(C(C)(C)C)c1 | inactive | -21.9% (inactive) and 0.957% (inactive) and 2.01% (inactive) | 49.1 µM (active) | inactive | inactive | – | inactive | 49.1 µM (active) | inactive | – | –
3 | c1ccc2c(c1)-c1cccc3c1c-2cc1ccccc13 | inactive | 1.04% (inactive) | inactive | inactive | inactive | – | inactive | inactive | inactive | – | –
4 | BrC1CCC(Br)C(Br)CCC(Br)C(Br)CCC1Br (stereo not given) | inactive | -14.3% (inactive) | inactive | inactive | inactive | inactive | inactive | inactive | – | – | –
5 | O=S(=O)(O)c1ccc2nc(-c3ccccc3)[nH]c2c1 | inactive | 4.15% (inactive) and 2.95% (inactive) | inactive | inactive | inactive | inactive | inactive | inactive | inactive | – | –
6 | O=C1Nc2ccccc2C1(c1ccc(O)cc1)c1ccc(O)cc1 | inactive | -14.8% (inactive) | inactive | inactive | inactive | – | inactive | inactive | inactive | 49 µM (active) | –
7 | O | inactive | 0.569% (inactive) and 9.85% (inactive) | inactive | – | inactive | inactive | inactive | inactive | – | – | inactive
8 | CC1=CC(=O)c2ccccc2C1=O | 13.8 µM (active) and 23.9 µM (active) | – | 24.5 µM (active) and 26.8 µM (active) | 49 µM (active) and 26.8 µM (active) | 43.6 µM (active) and 26.8 µM (active) | 43.6 µM (active) and 26.8 µM (active) | – | 19.5 µM (active) and 26.8 µM (active) | 49 µM (active) | 15.5 µM (active) | –
9 | CC(C)CCOC(=O)c1ccc(N(C)C)cc1 | inactive | 3.04% (inactive) | inactive | inactive | inactive | 1.9 µM (active) | inactive | inactive | inactive | – | –
10 | CC(C)CCCCCCc1ccc(O)cc1 | 3.96 µM (active) | – | 28 µM (active) and 38.9 µM (active) | 44.4 µM (active) and 27.5 µM (active) | 22.3 µM (active) and 38.9 µM (active) | – | inactive | 22.3 µM (active) and 38.9 µM (active) | 19.8 µM (active) and inactive | 1.25 µM (active) | –
11 | COc1ccc(CCN2CCC(Nc3nc4ccccc4n3Cc3ccc(F)cc3)CC2)cc1 | 8.9 µM (active) and 9.52 µM (active) | – | 17.8 µM (active) and 23.9 µM (active) | 31.6 µM (active) and 21.3 µM (active) | 19.9 µM (active) and 9.52 µM (active) | 15.8 µM (active) and 8.49 µM (active) | inactive | 14.1 µM (active) and 23.9 µM (active) | 15.8 µM (active) and 10.7 µM (active) | 5.62 µM (active) and 10.7 µM (active) | –
12 | Cc1occc(=O)c1OC(=O)C(C)C | inactive | -0.202% (inactive) | inactive | – | inactive | – | inactive | inactive | – | – | inactive
13 | [Cl][In]([Cl])[Cl] | inactive | – | inactive | inactive | inactive | inactive | inactive | inactive | inactive | – | inactive
14 | NC12CC3CC(CC(C3)C1)C2 | inactive | 6.54% (inactive) | inactive | inactive | inactive | inactive | inactive | inactive | inactive | – | –
15 | O=C1OC2(c3ccc(O)cc3Oc3cc(O)ccc32)c2ccccc21 | inactive | 12.3% (inactive) and -17.2% (inactive) | 692 nM (active) and 1.07 µM (active) | 616 nM (active) and 301 nM (active) | 616 nM (active) and 301 nM (active) | 616 nM (active) and 301 nM (active) | inactive | 692 nM (active) and 1.2 µM (active) | inactive | – | –
16 | CC(C)(C)c1ccccc1 | inactive | 0.372% (inactive) | inactive | inactive | inactive | inactive | inactive | inactive | inactive | – | –
17 | O=C(Cl)c1cccc(C(=O)Cl)c1 | inactive | 7.93% (inactive) and 0.091% (inactive) | inactive | – | inactive | – | inactive | inactive | – | – | inactive
18 | CCCOC(=O)c1cc(O)c(O)c(O)c1 | – | – | inactive | inactive | inactive | inactive | inactive | inactive | – | 48.7 µM (active) and 38.9 µM (active) | inactive
19 | CO[Si](OC)(OC)c1ccccc1 | inactive | 0.242% (inactive) | inactive | inactive | inactive | inactive | inactive | inactive | – | – | –
20 | Cc1scc2c1N(C(=O)CN1CCN(C)CC1)c1ccccc1NC2=O | inactive | 1.2% (inactive) | inactive | – | inactive | inactive | inactive | inactive | inactive | – | –
21 | CCC(C)(C)C(=O)O[C@H]1C[C@@H](C)C=C2C=C[C@H](C)[C@H](CC[C@@H]3C[C@@H](O)CC(=O)O3)[C@H]21 | – | – | inactive | – | – | 24.5 µM (active) and 9.52 µM (active) | – | inactive | – | – | –
22 | CC[C@@H](N)CO | inactive | -8.2% (inactive) | inactive | – | inactive | inactive | inactive | inactive | – | – | –
23 | Cc1ccc(-c2cc(C(F)(F)F)nn2-c2ccc(S(N)(=O)=O)cc2)cc1 | 38.7 µM (active) and 27.5 µM (active) and inactive | – | inactive | – | 19.4 µM (active) and 49 µM (active) | 48.8 µM (active) and 49 µM (active) | inactive | 49 µM (active) and inactive | 49 µM (active) and inactive | 21.8 µM (active) and 30.9 µM (active) | –
24 | COc1ccc(CCN(C)CCCC(C#N)(c2ccc(OC)c(OC)c2)C(C)C)cc1OC (stereo not given) | – | – | inactive | inactive | – | – | – | inactive | – | – | –
25 | NC(N)=NC(=O)Cc1c(Cl)cccc1Cl | inactive | -13.5% (inactive) | inactive | – | inactive | inactive | inactive | inactive | inactive | – | –
